Assay results published in PubChem BioAssay (EPA / NIEHS).
Results filed as inconclusive are left out. The source made the active and inactive calls. How the source made its calls: active means hit-call score of the fitted dose curve at least 0.9, where 1 is the maximum; inconclusive means response in the unintended direction; inactive means score below 0.9.

Legend:
[1] = TOX21_p53_BLA_p2_viability: Viability Assessment in the Tox21 HCT-116 p53 Agonism Beta-lactamase Assay, Phase 2 (AID 2283591);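 further: actives lower the ATP signal meaning cytotoxicity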
How it was run: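 HCT-116 p53-bla cells (4000/well) rested 5 h at 37C, then received compounds in DMSO (217-fold dilution) for 16 h at 37C, 5% CO2. After the CCF4 read, CellTiter-Glo was added; ATP luminescence was read after 30 min at room temperature.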

[2] = biological target: Cellular tumor antigen p53 (Homo sapiens) (UniProt P04637); assay: TOX21_p53_BLA_p2_ratio: Tox21 HCT-116 p53 Agonism Beta-lactamase Assay, Ratio, Phase 2 (AID 2283592)
How it was run: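 First, HCT116 reporter cells settle for 5 h at 37C. Next, DMSO compound solutions are pinned in (217-fold dilution) and left 16 h. Finally, CCF4-AM substrate is loaded 2 h at room temperature and the 460/530 nm ratio read.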

[3] = TOX21_p53_BLA_p3_viability: Viability Assessment in the Tox21 HCT-116 p53 Agonism Beta-lactamase Assay, Phase 3 (AID 2283593);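 further: cells exposed to compound for 16 h before reading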
How it was run: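 HCT-116 cells (4000/well) rested 5 h at 37C, then got DMSO compounds by pin tool (217-fold dilution) for 16 h at 37C, 5% CO2. After the bla read, CellTiter-Glo was added and luminescence read at 30 min, room temperature.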

[4] = TOX21_p53_BLA_p4_viability: Viability Assessment in the Tox21 HCT-116 p53 Agonism Beta-lactamase Assay, Phase 4 (AID 2283597);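 further: hits lower the luminescence signal meaning cytotoxicity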
How it was run: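 4000 HCT116 cells per well; 5 h attachment; compounds from DMSO, 217-fold dilution; 16 h at 37C. Then CCF4-AM, 2 h RT, followed by CellTiter-Glo, 30 min RT, luminescence. Decrease = cytotoxicity.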

[5] = biological target: Cellular tumor antigen p53 (Homo sapiens) (UniProt P04637); assay: TOX21_p53_BLA_p5_ratio: Tox21 HCT-116 p53 Agonism Beta-lactamase Assay, Ratio, Phase 5 (AID 2283599)
How it was run: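 HCT-116 cells carrying a p53-inducible beta-lactamase reporter were seeded at 4000 cells/well and dosed after 5 h with compound in DMSO (217-fold dilution). After 16 h at 37C, CCF4-AM substrate was added for 2 h, and the 460/530 nm emission ratio was scored as gain-of-signal versus DMSO.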

[6] = TOX21_p53_BLA_p5_viability: Viability Assessment in the Tox21 HCT-116 p53 Agonism Beta-lactamase Assay, Phase 5 (AID 2283600)
How it was run: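 Decreased CellTiter-Glo luminescence denotes lost viability. Exposure: 16 h at 37C, 5% CO2, with compounds from DMSO stocks diluted 217-fold in wells of 4000 cells.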

[7] = biological target: Cellular tumor antigen p53 (Homo sapiens) (UniProt P04637); assay: TOX21_p53_BLA_p4_ratio: Tox21 HCT-116 p53 Agonism Beta-lactamase Assay, Ratio, Phase 4 (AID 2283601)
How it was run: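 HCT116 cells carrying an inducible beta-lactamase reporter were plated at 4000 cells/well, rested 5 h, then exposed to compounds in DMSO (217-fold dilution) for 16 h at 37C. CCF4-AM substrate was loaded 2 h at room temperature; 460/530 nm emission ratio scored gain-of-signal versus DMSO.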

Chain of Cellular tumor antigen p53 (Homo sapiens) (P04637 whole entry, looked up): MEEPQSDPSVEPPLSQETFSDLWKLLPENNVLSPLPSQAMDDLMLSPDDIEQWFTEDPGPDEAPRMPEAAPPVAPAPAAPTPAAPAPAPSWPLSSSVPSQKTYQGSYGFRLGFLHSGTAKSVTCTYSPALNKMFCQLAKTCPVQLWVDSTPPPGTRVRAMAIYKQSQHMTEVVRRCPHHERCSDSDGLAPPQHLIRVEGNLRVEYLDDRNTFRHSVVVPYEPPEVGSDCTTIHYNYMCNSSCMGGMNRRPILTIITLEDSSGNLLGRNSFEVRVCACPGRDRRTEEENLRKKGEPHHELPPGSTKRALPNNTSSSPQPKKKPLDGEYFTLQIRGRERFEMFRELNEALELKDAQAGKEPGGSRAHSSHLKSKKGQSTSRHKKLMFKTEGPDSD

SMILES | outcome [1] | outcome [2] | outcome [3] | outcome [4] | outcome [5] | outcome [6] | outcome [7] | AC50 [4] | AC50 [7]
OCC1O[C@@H](O[C@@H]2C(CO)OC(O)C(O)C2O)C(O)C(O)C1O (stereo partly drawn) | inactive | inactive | inactive | inactive | inactive | inactive | – | – | –
CC(C)CN(C[C@@H](OP(=O)(O)O)[C@H](Cc1ccccc1)NC(=O)O[C@H]1CCOC1)S(=O)(=O)c1ccc(N)cc1 | inactive | inactive | inactive | inactive | inactive | – | – | – | –
On1nnc2ccccc21 | inactive | inactive | inactive | inactive | inactive | inactive | inactive | – | –
O=C(CCCN1CCN(c2ccc(F)cc2)CC1)NC1c2ccccc2CSc2ccccc21 (stereo not drawn) | inactive | inactive | inactive | inactive | inactive | inactive | – | – | –
CCCCCC1Nc2cc(C(F)(F)F)c(S(N)(=O)=O)cc2S(=O)(=O)N1 (stereo not drawn) | inactive | inactive | inactive | inactive | inactive | inactive | – | – | –
C[C@H]1C[C@H]2[C@@H]3CCC4=CC(=O)C=C[C@]4(C)[C@@]3(F)[C@@H](O)C[C@]2(C)[C@@]1(O)C(=O)CCl | inactive | inactive | inactive | inactive | – | – | – | – | –
CCCCCSCCCCC | inactive | inactive | inactive | inactive | inactive | inactive | – | – | –
O=c1[nH]cnc2[nH]cc(CN3CCCCC3)c12 | inactive | inactive | inactive | inactive | inactive | inactive | – | – | –
CC1(C)C(=O)C(C)(C)C1=O | inactive | inactive | inactive | inactive | inactive | inactive | – | – | –
CN1CCN(CCC=C2c3ccccc3Sc3ccc(S(=O)(=O)N(C)C)cc32)CC1 | inactive | inactive | inactive | – | inactive | inactive | – | 34.9 µM (active) | 43.7 µM (active)
Nc1cc(S(=O)(=O)O)ccc1S(=O)(=O)O | inactive | inactive | inactive | inactive | – | – | – | – | –
NC(=S)NS(=O)(=O)c1ccc(N)cc1 | inactive | inactive | inactive | inactive | inactive | inactive | – | – | –
CC1(C)S[C@@H]2[C@H](NC(=O)C(C(=O)O)c3ccsc3)C(=O)N2[C@H]1C(=O)O (stereo partly drawn) | inactive | inactive | inactive | inactive | inactive | inactive | – | – | –
OCCN1CCN(CC/C=C2/c3ccccc3Sc3ccc(Cl)cc32)CC1 | inactive | inactive | inactive | inactive | – | – | – | – | –
COC(=O)C1=C(C)NC(C)=C(C(=O)O[C@@H]2CCCN(Cc3ccccc3)C2)[C@@H]1c1cccc([N+](=O)[O-])c1 | inactive | inactive | inactive | inactive | inactive | inactive | inactive | – | –
CC[N+]1(CC)CCC(=C(c2ccccc2)c2ccccc2)C1C (stereo not drawn) | inactive | inactive | inactive | inactive | inactive | inactive | – | – | –

SMILES | outcome [1] | outcome [2] | outcome [3] | outcome [4] | outcome [5] | outcome [6] | outcome [7] | AC50 [4] | AC50 [7]
CC(C)OCC1CO1 (stereo not drawn) | inactive | inactive | inactive | inactive | inactive | – | – | – | –
CC(=O)Nc1cccc(O)c1 | inactive | inactive | inactive | inactive | inactive | inactive | inactive | – | –
Clc1ccc2c(c1)CCc1cccnc1C2=C1CCNCC1 | inactive | inactive | inactive | inactive | inactive | inactive | inactive | – | –
O=C(N/N=C/c1ccccc1O)c1ccncc1 | inactive | inactive | inactive | – | inactive | inactive | inactive | 8.16 µM (active) | –
O=P(O)(O)C(Sc1ccc(Cl)cc1)P(=O)(O)O | inactive | inactive | inactive | inactive | inactive | inactive | – | – | –
CCCCCCCCCCC(=O)O | inactive | inactive | inactive | inactive | inactive | inactive | – | – | –
O=C1OC(=O)c2cc([N+](=O)[O-])ccc21 | inactive | inactive | inactive | inactive | inactive | – | – | – | –
COc1cc(C)c(Cc2cnc(N)nc2N)cc1OC | inactive | inactive | inactive | inactive | inactive | – | – | – | –
C=CCOc1c(Br)cc(C(C)(C)c2cc(Br)c(OCC=C)c(Br)c2)cc1Br | inactive | inactive | inactive | inactive | inactive | inactive | – | – | –
CC(C)(COP(=O)(O)OP(=O)(O)OC[C@H]1O[C@@H](n2cnc3c(N)ncnc32)[C@H](O)[C@@H]1OP(=O)(O)O)C(O)C(=O)NCCC(=O)NCCS (stereo partly drawn) | inactive | inactive | inactive | inactive | inactive | inactive | – | – | –
O=C(CCN1CCN2CCCC2C1)N1c2ccccc2Sc2ccc(Cl)cc21 (stereo not drawn) | inactive | inactive | inactive | inactive | – | – | – | – | –
O=C(O)Cc1cccc(-c2cc(CCCCCCc3ccc(O[C@H]4O[C@H](CO)[C@@H](O)[C@H](O)[C@@H]4O)c(-c4cccc(CC(=O)O)c4)c3)ccc2O[C@H]2O[C@H](CO)[C@@H](O)[C@H](O)[C@@H]2O)c1 | inactive | inactive | inactive | inactive | inactive | inactive | – | – | –
CC(C)(C)NC[C@H](O)COc1ccccc1C1CCCC1 | inactive | inactive | inactive | inactive | inactive | inactive | inactive | – | –
CCOc1ccc(N=C(C)Nc2ccc(OCC)cc2)cc1 | inactive | inactive | inactive | inactive | inactive | – | – | – | –
O=C(O)C=CC(=O)Nc1ccc(S(=O)(=O)Nc2nccs2)cc1 | inactive | inactive | inactive | inactive | – | – | – | – | –
C=C(C)C(=O)OCCN(CC)CC | inactive | inactive | inactive | inactive | inactive | – | – | – | –
